# EWS-Fli block = blocks EWS/Fli oncoprotein-driven transcription. A673 NR0B1-luciferase reporter, viability-normalised. inhibition, % at 12.6 µM. actives 0.67% (n = 350,000). AID 651661;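 active means mean inhibition of at least 50% after viability correction, with every replicate also passing that limit; inconclusive means mean reaches 50% but only one of two replicates passes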;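 further: firefly luciferase signal divided by Alamar Blue viability fluorescence both relative to DMSO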
# TRPM1 prom inh = MITF TRPM1 promoter inhibition in SK-MEL-5 cells. SK-MEL-5 TRPM1 promoter luciferase, 24 h. inhibition, % at 12.5 µM. actives 0.83% (n = 330,000);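 active means mean inhibition across replicates of 60% or more, whatever share of single replicates reaches that level; inconclusive means some that reach 60%, reason not given; inactive means mean inhibition across replicates below 60%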
# LGR2 inh = Drosophila LGR2 receptor signaling inhibition; HEK293 LGR2, CRE-luciferase, bursicon-stimulated, 4 h; inhibition, % at 9.99 µM; actives 0.35% (n = 380,000); AID 720647;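 active means drop in luminescence signal, shown as inhibition above about 50% in the replicate tests, limit read from the data, passing the limit was not always enough; inconclusive means probably only some replicates passing the limit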;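 further: agonist challenge used bursicon conditioned medium at about half maximal strength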
# LMP1 NFkB inh = reduces LMP1-driven NF-kappaB luciferase signal; LMP1-induced NF-kappaB luciferase reporter cells, luminescence; inhibition, % at 12.5 µM; actives 0.69% (n = 350,000); AID 504558; in the data active means inhibition above about 41%; inconclusive means no clear call, values can overlap the other calls
# PAX8 reporter = inhibitors of PAX8 transcriptional activity in RMG-I cells | RMG-I TPO-luciferase reporter, SteadyGlo, 24 h | inhibition, % at 12.6 µM | actives 1.2% (n = 360,000);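 active means mean replicate inhibition at least 60% with every replicate also reaching 60%; inconclusive means only one of the two criteria is met; inactive means mean below 60% and not all replicates reaching 60%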;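 further: luciferase light reporting Pax8 driven TPO promoter activity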
# Shn3 inh set2 = inhibitors of Schnurri-3 3'UTR reporter in osteoblasts | Clone20 osteoblast Shn3 3'UTR firefly luciferase, 24 h | inhibition, % at 12.5 µM | actives 0.52% (n = 360,000) | AID 588674;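 active means mean inhibition of at least 75% with every replicate also reaching 75%; inconclusive means mean inhibition at least 75% but some replicate below; inactive means mean inhibition below 75%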
# Numbers stand for hits; – = inactive; ? = inconclusive; · = no result shown. This is a sample that favours compounds with a hit; in the whole collection about 2.2% have one here.
SMILES,EWS-Fli block,TRPM1 prom inh,LGR2 inh,LMP1 NFkB inh,PAX8 reporter,Shn3 inh set2
CO[C@H]1CN(C)C(=O)c2ccc(NS(=O)(=O)c3cn(C)cn3)cc2OC[C@@H](C)NC[C@@H]1C,–,·,–,·,·,·
CN1C/C(=C\c2ccc(N3CCOCC3)cc2)C(=O)/C(=C/c2ccc(N3CCOCC3)cc2)C1,·,–,–,–,·,–
C[C@@H]1CN([C@H](C)CO)C(=O)c2cccc(NC(=O)CCCCCC(=O)Nc3ccccc3N)c2O[C@@H]1CN(C)Cc1ccc(C(F)(F)F)cc1,–,·,–,·,–,·
C[C@H](CO)N1C[C@H](C)[C@H](CN(C)Cc2ccc(C(F)(F)F)cc2)OCCCC[C@H](C)Oc2ccc(NC(=O)NC3CCCCC3)cc2C1=O,–,·,–,·,91,·
CO[C@@H]1CN(C)C(=O)c2cc(NC(=O)c3cc(C)on3)ccc2OC[C@@H](C)NC[C@@H]1C,–,·,–,·,–,·
CCCCCCN(C(=O)CCCCCN1C(=O)NC(c2ccc(-c3ccccc3)cc2)C(C(=O)OCc2ccccc2)=C1C)C(C)C(=O)NCCCC (stereo unspecified),–,·,–,·,75,·
C(C#CCCCCCCCCC[n+]1ccccc1)#CCCCCCCCCC[n+]1ccccc1,·,100.7,·,–,·,?
O=C(CCCc1nc(-c2ccccc2Cl)no1)NC1CCCC1,·,76,–,–,–,–
CC1(C)SC2c3ccccc3C(=O)N2[C@@H]1C(=O)NCCCN1CCOCC1 (stereo partly specified),·,–,·,71,·,–
CN1c2ccc(-c3ccccc3)cc2[C@H]2[C@H](CCN2C(=O)NC2CCCCC2)[C@@H]1CO,–,·,–,·,89,·
COc1ccc(N(C(=O)/C=C/C(=O)Nc2cc(C)on2)C(C(=O)NC2CCCC2)c2ccccc2C)cc1 (stereo unspecified),–,–,–,–,71.3,–
C[C@H](CO)N1C[C@H](C)[C@@H](CN(C)Cc2ccc(C(F)(F)F)cc2)OCCCC[C@H](C)Oc2ccc(NC(=O)Nc3ccc(F)cc3)cc2C1=O,–,·,–,·,87.6,·
CN=c1scc(C)n1/N=C/c1ccc(O)cc1O,·,–,·,–,·,–
C[C@@H]1CN([C@H](C)CO)C(=O)Cc2cc(NC(=O)Cn3cnnn3)ccc2O[C@@H]1CN(C)C(=O)NC1CCCCC1,–,·,–,·,–,·
CC(C)N1CCc2c(sc(NC(=O)c3ccc([N+](=O)[O-])o3)c2C(N)=O)C1,–,94,–,–,96,–
C[C@H](CO)N1C[C@H](C)[C@H](CN(C)Cc2ccc(Cl)c(Cl)c2)Oc2ccc(NC(=O)CCCCCC(=O)Nc3ccccc3N)cc2CC1=O,–,·,–,·,68,·
O=S(=O)(c1ccc(F)cc1)c1snnc1-c1ccccc1,–,66,58,–,–,–
CC1CCCN(S(=O)(=O)c2ccc(NC(=O)CNC3CCCC3)cc2)C1 (stereo unspecified),–,–,–,–,–,–
C[C@H](CO)N1C[C@H](C)[C@@H](CN(C)Cc2ccc3c(c2)OCO3)OCCCC[C@H](C)Oc2ccc(NC(=O)Nc3ccc(F)cc3)cc2C1=O,–,·,–,·,–,·
O=C(NCC[C@@H]1CC[C@@H](NC(=O)C2CCC2)[C@H](CO)O1)Nc1ccc(Cl)cc1,–,·,–,·,–,·
CCOc1cccc2sc(N(CCN(C)C)C(=O)CCS(=O)(=O)c3ccccc3)nc12,·,–,–,–,–,–
Cc1noc(C)c1NC(=O)Nc1ccc2c(c1)C(=O)N([C@@H](C)CO)C[C@@H](C)[C@H](CN(C)C(=O)Nc1ccc3c(c1)OCO3)O2,–,·,–,·,–,·
C[C@@H]1CN([C@@H](C)CO)C(=O)c2c(c3ccccc3n2C)-c2ccccc2CO[C@H]1CN(C)Cc1ccc2c(c1)OCO2,–,·,–,·,–,·
Cn1c(=O)c(Nc2ccc(O)cc2)c2c3c(cccc31)C(=O)c1ccccc1-2,–,–,–,–,83,–
C[C@H](NC(=O)N(C)C[C@H]1OCc2ccccc2-c2c(n(C)c3ccccc23)C(=O)N([C@@H](C)CO)C[C@H]1C)c1ccccc1,–,·,–,·,–,·
Cn1cc(C(N)=O)c2ccccc21,–,·,–,–,·,–
C[C@@H]1CN([C@H](C)CO)C(=O)c2cc(NC(=O)Nc3ccc(F)cc3)ccc2O[C@@H](C)CCCCO[C@@H]1CN(C)Cc1ccc2c(c1)OCO2,–,·,–,·,92,·
